Laboratory results from PubChem BioAssay (Tox21).
Results filed as inconclusive are left out. Activity calls are given as the source filed them. Unless noted, calls follow the shape of the dose curve; as a rule, active = well fitted curve in the direction sought with a large enough effect in the repeat runs; inconclusive = weak or mixed curves; inactive = no such curve, though single readings can be large; an effect the other way counts as inactive or inconclusive.

Legend:
[1] = qHTS assay to identify small molecule agonists of the vitamin D receptor (VDR) signaling pathway - cell viability counter screen (AID 743224); also: series mostly up to about 63 µM; nearly all actives have a fitted effect of over 50% in size
In short: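 Luminescence from CellTiter-Glo, read after 30 min at room temperature, reports viability of VDR-bla cells treated with compounds for 16 h at 37C in the wells used for the beta-lactamase FRET read.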

[2] = qHTS assay to identify small molecule antagonists of the vitamin D receptor (VDR) signaling pathway - cell viability counter screen (AID 743225); also: nearly all actives have a fitted effect of over 50% in size
In short: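 Cytotoxicity toward the VDR-bla HEK 293T line was scored by ATP-based CellTiter-Glo luminescence, read in the wells already used for the beta-lactamase readout after 16 h compound treatment under 3 nM 1-alpha,25-dihydroxyvitamin D3 stimulation.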

[3] = qHTS assay to identify small molecule agonists of the NFkB signaling pathway (AID 1159509; active = well fitted curve in the direction sought with a large enough effect in the signal ratio in the repeat runs, not every such curve was filed as active; the % refers to the signal ratio; also: series mostly up to about 61 µM)
In short: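 NFkB-bla ME-180 cells with a beta-lactamase reporter under an NF-kB response element were plated overnight, treated with compounds in DMSO for 5 hr at 37 C, then loaded with FRET substrate for 1.5 hr at room temperature.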

[4] = qHTS assay to identify small molecule agonists of the endoplasmic reticulum stress response signaling pathway (AID 1159516; active = well fitted activation curve with a large enough effect in the signal ratio in the repeat runs, not every such curve was filed as active; the % refers to the signal ratio)
In short: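 Read-out is beta-lactamase cleavage of a FRET substrate (405 nm excitation; 460 and 530 nm emissions) in ESRE-bla HeLa cells after a 5 hr compound exposure at 37 C. Substrate incubation ran 2 hr at room temperature.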

[5] = qHTS assay to identify small molecule agonists of the endoplasmic reticulum stress response signaling pathway - cell viability counter screen (AID 1159517; calls by dose curve;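 also: HeLa cells carrying an ER stress response element beta-lactamase reporter; series mostly up to about 61 µM; nearly all actives have a fitted effect of over 50% in size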)
In short: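 Counter-screen wells were identical to the reporter wells. Cells were plated at 1,500 per well and dosed for 5 hr, then read for luminescence 30 min after CellTiter-Glo addition.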

[6] = qHTS assay to identify small molecule antagonists of the retinoid-related orphan receptor gamma (ROR-gamma) signaling pathway - cell viability counter screen (AID 1159520); also: nearly all actives have a fitted effect of over 50% in size
In short: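 Tet-on ROR gamma CHO cells were given compounds for 2 hr, then doxycycline hyclate at 1 uM final, and incubated 16 hr at 37 C. Viability was measured as ATP content by CellTiter-Glo luminescence.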

[7] = qHTS assay to identify small molecule agonists of the AP-1 signaling pathway - cell viability counter screen (AID 1159525; calls by dose curve; also: nearly all actives have a fitted effect of over 55% in size)
In short: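 AP-1-bla ME-180 cells in Opti-MEM with 0.5% dialyzed FBS, compound exposure 5 h at 37 C in 15-point titration. Viability read in the same wells as ATP content by CellTiter-Glo luminescence, normalised to tetra-n-octylammonium bromide and DMSO controls.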

[8] = qHTS assay to identify small molecule agonists of the AP-1 signaling pathway (AID 1159526; calls by dose curve)
[9] = biological target: Nuclear receptor ROR-gamma (Homo sapiens) (UniProt P51449); test: qHTS assay to identify small molecule antagonists of the retinoid-related orphan receptor gamma (ROR-gamma) signaling pathway (AID 1159521)
In short: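 Readout: ONE-Glo luciferase luminescence, 30 min at room temperature. System: Tet-on RORγ CHO, RORE-LUC. Sequence: compound 2 h, doxycycline 1 uM final, 16 h at 37 C.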

[10] = qHTS assay to identify small molecule agonists of the NFkB signaling pathway - cell viability counter screen (AID 1159515; calls by dose curve; also: series mostly up to about 61 µM; nearly all actives have a fitted effect of over 55% in size)
In short: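 Luminescence from CellTiter-Glo (30 min, room temperature) gives viability, measured in the same wells as the beta-lactamase reporter read. Cells were NFkB-bla ME-180, 2,000 per well, treated 5 hr with compounds.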

Measured: Potency

CC(C)(C)c1cccc(O)c1
not listed: [9] | [10]
inactive: all other assays above

CC1(O)CSC(C)(O)CS1 (stereo not drawn)
not listed: [1] | [8] | [10]
inactive: all other assays above

C=CCCCCCCCCO
not listed: [3] | [9]
inactive: all other assays above
